Molecules are shown by their SMILES. Records with an inconclusive call do not appear. Entries that show only a call come without a potency. Activity calls are given as the source filed them. Calls come from the whole dose curve; as a rule, active = well fitted inhibition curve with a large enough effect; inconclusive = small, poorly fitted or top-dose-only effect; inactive = flat fitted curve, though single readings scatter.

The target of the test is Ubiquitin carboxyl-terminal hydrolase 1 (Homo sapiens) (UniProt O94782). The test is described as follows: Inhibitors of USP1/UAF1: Pilot qHTS (AID 504865).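 Note: rhodamine fluorescence freed from ubiquitin-rhodamine substrate followed over time; top concentration of the series differs between compounds; nearly all actives have a fitted effect of over 35% in size.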 Particulars: purified USP1/UAF1, Ub-rhodamine cleavage fluorescence; series mostly up to 114 µM. In a few lines: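 Kinetic fluorescence assay: 1nM USP1/UAF1, 15 min compound preincubation, then 150nM Ub-Rho; 480/540 nm.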
Ubiquitin carboxyl-terminal hydrolase 1 (Homo sapiens), sequence (O94782 whole entry, looked up): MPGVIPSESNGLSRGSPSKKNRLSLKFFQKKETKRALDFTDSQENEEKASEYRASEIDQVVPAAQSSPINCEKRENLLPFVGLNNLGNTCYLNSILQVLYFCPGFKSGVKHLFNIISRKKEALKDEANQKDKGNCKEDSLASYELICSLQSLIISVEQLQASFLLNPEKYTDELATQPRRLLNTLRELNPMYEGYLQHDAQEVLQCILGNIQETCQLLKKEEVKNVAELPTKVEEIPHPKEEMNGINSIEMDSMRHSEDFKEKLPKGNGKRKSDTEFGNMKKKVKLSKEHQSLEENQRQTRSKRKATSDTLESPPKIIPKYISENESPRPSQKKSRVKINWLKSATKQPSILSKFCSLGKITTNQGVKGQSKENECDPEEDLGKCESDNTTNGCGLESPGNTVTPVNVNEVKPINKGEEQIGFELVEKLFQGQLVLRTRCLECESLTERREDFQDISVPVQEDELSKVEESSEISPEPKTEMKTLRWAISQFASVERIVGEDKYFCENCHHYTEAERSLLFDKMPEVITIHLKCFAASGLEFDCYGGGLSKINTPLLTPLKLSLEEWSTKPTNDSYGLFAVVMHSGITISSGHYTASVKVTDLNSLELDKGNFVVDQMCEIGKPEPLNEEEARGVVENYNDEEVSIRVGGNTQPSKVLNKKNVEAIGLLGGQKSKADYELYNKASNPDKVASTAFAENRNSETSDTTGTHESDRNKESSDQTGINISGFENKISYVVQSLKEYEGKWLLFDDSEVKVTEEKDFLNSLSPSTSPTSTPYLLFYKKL
(In general: qHTS replaces the single test concentration by a dilution series.)
Turning to `COc1cc(OC)c2c(=O)c(-c3ccccc3)c(C)oc2c1OC`, the Potency entry was “inactive”.

`CC1(C)CC[C@]2(C(=O)O)CC[C@@]3(C)C(=CCC4[C@@]5(C)CCC(O)C(C)(C)C5CC[C@@]43C)C2C1` (stereo not given in full): the Potency entry is “inactive”.

Consider `NC(=O)c1ccc[n+]([C@@H]2OC(COP(=O)([O-])OP(=O)(O)OCC3OC(n4cnc5c(N)ncnc54)C(O)C3O)C(O)C2O)c1` (stereo not given in full), for which the Potency entry is “inactive”.

As to `CC1CC[C@@]23CCC4(C)[C@@]5(C)CCC6C(C)(C)C(=O)CC[C@@]6(C)C5C=C[C@@]4(OC2=O)C3C1C` (stereo not given in full), the Potency result is “inactive”.

Turning to `Nc1ncnc2c1nc(Br)n2C1OC(CO)C(O)C1O` (stereo not given), the Potency result was “inactive”.

Regarding `CN(N=O)C(=O)N[C@H]1C(O)C(O)C(CO)O[C@@H]1O` (stereo not given in full), the Potency result is “inactive”.

In the case of `C[C@]12CCC(=O)C=C1CCC1C2C(O)C[C@]2(C)C1CC[C@]2(O)C(=O)COC(=O)CCC(=O)O` (stereo not given in full), the Potency entry is “inactive”.

On to `Nc1nc2c(ncn2C2CC(O)C(CO)O2)c(=O)[nH]1` (stereo not given), for which the Potency result is “inactive”.

As for `COc1cc(C(C)=O)cc(OC)c1O`, the Potency result was “inactive”.

Turning to `Cn1c(=O)[nH]c(=O)c2[nH]cnc21`, the Potency entry was “inactive”.

Source of the values: PubChem BioAssay (NCATS).
